Data as given in PubChem BioAssay (Tox21).
Where “and” joins values, the source holds several entries; their conditions need not be identical. Equal values may be shown once. Records with an inconclusive call do not appear. A structure can be active in one record and inactive in another. Calls of active or inactive are those of the source. Unless noted, the call rests on the fitted dose curve; in most records, active means well fitted curve in the direction sought with a large enough effect in the repeat runs; inconclusive means weak or mixed curves; inactive means no such curve, though single readings can be large; an effect the other way counts as inactive or inconclusive.

How the values were obtained:
[1] = qHTS assay to identify small molecule antagonists of the glucocorticoid receptor (GR) signaling pathway - cell viability counter screen (AID 720693); further: nearly all actives have a fitted effect of over 55% in size
[2] = qHTS assay for identifying genotoxic compounds that show differential cytotoxicity against isogenic chicken DT40 cell lines with known DNA damage response pathways - wild type cell line (AID 743012); further: nearly all actives have a fitted effect of over 60% in size; further: potency means the concentration at half of the fitted maximal effect
In short: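 Parental DNA repair-proficient DT40 cells, 300 per well, were pre-incubated ~0.5 h at 37 C/5% CO2, pin-dosed with compounds in DMSO, then incubated 40 h. Viability was read as CellTiter-Glo luminescence after 30 min at room temperature.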

[3] = qHTS assay for identifying genotoxic compounds that show differential cytotoxicity against isogenic chicken DT40 cell lines with known DNA damage response pathways - Rev3 mutant cell line (AID 743014); further: nearly all actives have a fitted effect of over 55% in size; further: potency means the concentration at half of the fitted maximal effect
[4] = qHTS assay for identifying genotoxic compounds that show differential cytotoxicity against isogenic chicken DT40 cell lines with known DNA damage response pathways - Rad54/Ku70 mutant cell line (AID 743015); further: nearly all actives have a fitted effect of over 60% in size; further: potency means the concentration at half of the fitted maximal effect
[5] = qHTS assay to identify small molecule antagonists of the androgen receptor (AR) signaling pathway - cell viability counter screen (AID 743033; further: nearly all actives have a fitted effect of over 45% in size)
[6] = qHTS assay to identify small molecule antagonists of the androgen receptor (AR) signaling pathway using the MDA cell line - cell viability counter screen (AID 743041; further: nearly all actives have a fitted effect of over 45% in size)
In short: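 MDA-kb2 AR-luc human breast carcinoma cells (MMTV-luciferase, AR/GR responsive) were treated with compounds plus R1881 agonist for 16 h at 37 °C. Viability was read as CellTiter-Fluor fluorescence in the same wells as the reporter assay.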

[7] = qHTS assay to identify small molecule antagonists of the thyroid receptor (TR) signaling pathway - cell viability counter screen (AID 743064); further: nearly all actives have a fitted effect of over 50% in size
In short: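 In-well cytotoxicity read by CellTiter-Fluor (30 min, 37 C) following 23.5 h exposure of GH3 cells bearing a TRE-luciferase sensor. Compounds were added alongside 1 nM (final) T3 to drive TR transactivation.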

[8] = test system: thyroid hormone receptor (rat, GH3 cells); assay: qHTS assay to identify small molecule agonists of the thyroid receptor (TR) signaling pathway (AID 743066; calls by dose curve)
[9] = target: Estrogen receptor (Homo sapiens) (UniProt P03372); assay: qHTS assay to identify small molecule antagonists of the estrogen receptor alpha (ER-alpha) signaling pathway (AID 743069; active means well fitted curve in the direction sought with a large enough effect in the signal ratio in the repeat runs, not every such curve was filed as active; the % refers to the signal ratio)
In short: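 HEK293 cells stably carrying an ER-alpha-UAS-bla beta-lactamase reporter were pre-cultured overnight in 2% charcoal-stripped FBS medium. Test compounds in DMSO were added together with 17beta-estradiol for 18 hr at 37C. Read-out was fluorescence after 2 hr with LiveBLAzer B/G FRET substrate at room temperature.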

[10] = qHTS assay to identify small molecule antagonists of the estrogen receptor alpha (ER-alpha) signaling pathway - cell viability counter screen (AID 743074; calls by dose curve; further: nearly all actives have a fitted effect of over 45% in size)
[11] = target: Estrogen receptor (Homo sapiens) (UniProt P03372); assay: qHTS assay to identify small molecule agonists of the estrogen receptor alpha (ER-alpha) signaling pathway (AID 743075; calls by dose curve)
[12] = target: Estrogen receptor (Homo sapiens) (UniProt P03372); assay: qHTS assay to identify small molecule agonists of the estrogen receptor alpha (ER-alpha) signaling pathway using the BG1 cell line (AID 743079); further: nearly all actives have a fitted effect of over 20% in size; further: potency means the concentration at half of the fitted maximal effect
[13] = qHTS assay to identify small molecule antagonists of the estrogen receptor alpha (ER-alpha) signaling pathway using the BG1 cell line (AID 743080; calls by dose curve;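 further: BG1 cells stimulated with 17beta-estradiol alongside compound; nearly all actives have a fitted effect of over 25% in size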; further: potency means the concentration at half of the fitted maximal effect)
In short: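 Endogenous full-length ER-alpha in BG1-Luc-4E2 cells drives a stably integrated 4×ERE luciferase gene; compounds were tested against 17beta-estradiol over 21.5 h, with luminescence and multiplexed viability fluorescence recorded.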

[14] = qHTS assay to identify small molecule antagonists of the estrogen receptor alpha (ER-alpha) signaling pathway using the BG1 cell line - cell viability counter screen (AID 743081);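 further: compound given together with 17beta-estradiol as the ER stimulus; series mostly up to about 70 µM; nearly all actives have a fitted effect of over 45% in size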
Aromatase (Homo sapiens) = Aromatase (Homo sapiens) (UniProt P11511); assay: qHTS assay to identify aromatase inhibitors (AID 743083); further: series mostly up to about 70 µM; nearly all actives have a fitted effect of over 55% in size
[15] = qHTS assay to identify aromatase inhibitors - cell viability counter screen (AID 743084);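 further: cells stimulated with testosterone during compound exposure; nearly all actives have a fitted effect of over 55% in size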
[16] = qHTS assay to identify small molecule antagonists of the thyroid receptor (TR) signaling pathway (AID 743065)
In short: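 GH3.TRE-Luc rat pituitary cells carrying two TR response elements driving luciferase were plated for 4 h, given compound plus 1 nM T3 (final), and incubated 23.5 h at 37 C. ONE-Glo luminescence measured reporter inhibition; CellTiter-Fluor fluorescence tracked cytotoxicity.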

[17] = target: Androgen receptor (Homo sapiens) (UniProt P10275); assay: qHTS assay to identify small molecule antagonists of the androgen receptor (AR) signaling pathway (AID 743035; active means well fitted inhibition curve with a large enough effect in the signal ratio in the repeat runs, not every such curve was filed as active; the % refers to the signal ratio)
In short: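 HEK293 cells stably carrying a UAS-driven beta-lactamase reporter (AR-UAS-bla GripTite) were plated for 4 h at 37C, then given compound and the agonist R1881 and incubated 16 h. Reporter activity was read by LiveBLAzer B/G FRET fluorescence after 2 h at room temperature.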

[18] = target: Androgen receptor (Homo sapiens) (UniProt P10275); assay: qHTS assay to identify small molecule agonists of the androgen receptor (AR) signaling pathway using the MDA cell line (AID 743040; further: nearly all actives have a fitted effect of over 20% in size)
In short: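 MDA-kb2 breast carcinoma cells stably carrying an MMTV-driven luciferase reporter (AR- and GR-responsive) were seeded and held 5 h at 37C, 0% CO2, then exposed to compounds in DMSO for 16 h. Luminescence was read 30 min after ONE-Glo addition.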

[19] = target: Androgen receptor (Homo sapiens) (UniProt P10275); assay: qHTS assay to identify small molecule antagonists of the androgen receptor (AR) signaling pathway using the MDA cell line (AID 743042; further: nearly all actives have a fitted effect of over 55% in size)
In short: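 MDA-kb2 cells (human breast carcinoma, stably carrying an MMTV-luciferase reporter responsive to AR and GR) were plated at 3,000 cells/well and preincubated 5 hr at 37C, then given compound plus R1881 agonist for 16 h. ONE-Glo luminescence was read.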
On the % scale 0 is the no-effect control and ±100 the full control effect.

Chain of Aromatase (Homo sapiens) (P11511 whole entry, looked up): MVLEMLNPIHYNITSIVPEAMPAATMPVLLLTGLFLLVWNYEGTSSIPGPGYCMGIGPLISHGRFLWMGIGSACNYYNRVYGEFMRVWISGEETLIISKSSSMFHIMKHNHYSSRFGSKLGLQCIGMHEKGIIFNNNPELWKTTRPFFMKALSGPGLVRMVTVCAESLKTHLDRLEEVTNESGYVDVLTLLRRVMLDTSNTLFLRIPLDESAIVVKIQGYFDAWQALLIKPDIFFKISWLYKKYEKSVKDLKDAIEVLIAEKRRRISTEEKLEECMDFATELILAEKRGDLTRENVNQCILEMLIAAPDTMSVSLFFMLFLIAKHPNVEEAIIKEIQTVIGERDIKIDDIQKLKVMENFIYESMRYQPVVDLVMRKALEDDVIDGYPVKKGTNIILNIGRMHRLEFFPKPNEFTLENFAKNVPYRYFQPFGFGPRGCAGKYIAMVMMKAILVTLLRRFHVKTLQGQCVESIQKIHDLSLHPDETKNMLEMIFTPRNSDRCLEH
Chain of Androgen receptor (Homo sapiens) (P10275 whole entry, looked up): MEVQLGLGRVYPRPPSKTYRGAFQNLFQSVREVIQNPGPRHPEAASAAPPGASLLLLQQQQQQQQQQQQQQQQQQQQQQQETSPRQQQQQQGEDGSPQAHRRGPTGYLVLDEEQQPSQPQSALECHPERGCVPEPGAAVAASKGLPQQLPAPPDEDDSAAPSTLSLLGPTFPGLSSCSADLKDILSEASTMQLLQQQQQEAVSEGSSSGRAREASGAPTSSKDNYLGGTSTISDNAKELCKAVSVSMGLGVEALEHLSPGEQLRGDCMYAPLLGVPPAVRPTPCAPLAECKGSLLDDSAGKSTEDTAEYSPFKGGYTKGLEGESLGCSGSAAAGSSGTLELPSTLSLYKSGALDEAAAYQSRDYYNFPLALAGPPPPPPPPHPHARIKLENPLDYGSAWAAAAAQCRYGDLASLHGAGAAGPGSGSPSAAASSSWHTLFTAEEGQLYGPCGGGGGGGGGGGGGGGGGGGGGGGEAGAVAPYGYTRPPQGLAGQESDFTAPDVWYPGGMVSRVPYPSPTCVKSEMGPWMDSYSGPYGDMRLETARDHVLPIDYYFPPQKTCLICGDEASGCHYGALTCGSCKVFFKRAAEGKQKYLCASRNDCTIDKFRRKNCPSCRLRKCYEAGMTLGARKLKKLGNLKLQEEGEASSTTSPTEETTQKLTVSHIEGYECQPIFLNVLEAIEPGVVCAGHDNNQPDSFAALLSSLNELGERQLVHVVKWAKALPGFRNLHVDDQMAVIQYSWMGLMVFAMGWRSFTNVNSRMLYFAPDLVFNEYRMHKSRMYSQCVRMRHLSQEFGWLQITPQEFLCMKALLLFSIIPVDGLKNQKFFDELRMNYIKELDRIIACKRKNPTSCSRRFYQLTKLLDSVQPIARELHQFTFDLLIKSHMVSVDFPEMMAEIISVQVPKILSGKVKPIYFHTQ
Chain of Estrogen receptor (Homo sapiens) (P03372 whole entry, looked up): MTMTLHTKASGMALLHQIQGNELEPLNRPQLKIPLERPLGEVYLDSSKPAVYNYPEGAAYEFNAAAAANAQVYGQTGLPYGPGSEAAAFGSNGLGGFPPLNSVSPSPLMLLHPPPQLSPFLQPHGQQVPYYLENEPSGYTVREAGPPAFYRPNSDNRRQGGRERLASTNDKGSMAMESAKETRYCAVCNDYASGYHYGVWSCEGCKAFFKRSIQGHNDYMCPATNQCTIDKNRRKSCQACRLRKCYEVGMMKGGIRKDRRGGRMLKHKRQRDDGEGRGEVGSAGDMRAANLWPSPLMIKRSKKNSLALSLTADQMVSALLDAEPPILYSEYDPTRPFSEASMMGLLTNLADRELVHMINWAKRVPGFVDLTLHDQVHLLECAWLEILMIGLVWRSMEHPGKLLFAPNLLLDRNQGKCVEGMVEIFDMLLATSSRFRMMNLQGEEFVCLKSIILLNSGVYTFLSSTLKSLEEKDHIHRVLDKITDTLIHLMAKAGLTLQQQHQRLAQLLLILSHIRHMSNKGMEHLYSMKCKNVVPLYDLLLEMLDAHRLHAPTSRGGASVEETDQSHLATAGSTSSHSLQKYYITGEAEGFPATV

Cc1ccccc1O
inactive: outcome [1] | Potency [2] | Potency [3] | Potency [4] | outcome [5] | outcome [6] | Potency [7] | outcome [8] | Potency [9] | Potency [10] | Potency [11] | Potency [12] | Potency [13] | outcome [14] | Potency (Aromatase (Homo sapiens)) | outcome [15]

CC(C)(Cl)Cl
inactive: outcome [1] | Potency [2] | Potency [3] | Potency [4] | outcome [5] | outcome [6] | Potency [7] | outcome [8] | Potency [10] | outcome [14] | Potency (Aromatase (Homo sapiens)) | outcome [15]

CC(=O)C=C(C)C
inactive: outcome [1] | Potency [2] | Potency [3] | Potency [4] | outcome [5] | outcome [6] | Potency [7] | outcome [8] | Potency [9] | Potency [10] | Potency [11] | Potency [12] | Potency [13] | outcome [14] | Potency (Aromatase (Homo sapiens)) | outcome [15]

COC(=O)c1ccccc1C(=O)OC
inactive: outcome [1] | Potency [2] | Potency [3] | Potency [4] | outcome [5] | outcome [6] | Potency [7] | outcome [8] | Potency [9] | Potency [10] | Potency [11] | Potency [12] | Potency [13] | outcome [14] | Potency (Aromatase (Homo sapiens)) | outcome [15]

Nc1ccc(Cc2ccc(N)cc2)cc1
inactive and 48.6 µM (active): Potency [3]
inactive: outcome [1] | Potency [2] | Potency [4] | outcome [5] | outcome [6] | Potency [7] | Potency [16] | outcome [8] | Potency [10] | outcome [14] | Potency (Aromatase (Homo sapiens)) | outcome [15]

C1CC2OC2CC1C1CO1 (stereo not given)
inactive: outcome [1] | Potency [2] | Potency [3] | Potency [4] | outcome [6] | Potency [7] | Potency [16] | outcome [8] | Potency [9] | Potency [10] | Potency [11] | Potency [12] | Potency [13] | outcome [14] | Potency (Aromatase (Homo sapiens)) | outcome [15]

CC(C)OC(=O)Nc1cccc(Cl)c1
inactive: outcome [1] | Potency [2] | Potency [3] | Potency [4] | outcome [5] | outcome [6] | Potency [7] | outcome [8] | Potency [9] | Potency [10] | Potency [11] | Potency [12] | outcome [14] | Potency (Aromatase (Homo sapiens)) | outcome [15]

Cc1ccc([N+](=O)[O-])cc1C
inactive: outcome [1] | Potency [2] | Potency [3] | Potency [4] | outcome [5] | outcome [6] | Potency [7] | Potency [16] | outcome [8] | Potency [9] | Potency [10] | Potency [11] | Potency [12] | Potency [13] | outcome [14] | Potency (Aromatase (Homo sapiens)) | outcome [15]

[N-]=[N+]=[N-]
inactive and 68.6 µM (active): Potency [13]
inactive: outcome [1] | Potency [2] | Potency [3] | Potency [4] | Potency [17] | outcome [18] | outcome [6] | outcome [19] | Potency [7] | Potency [16] | outcome [8] | Potency [9] | Potency [10] | Potency [11] | Potency [12] | outcome [14] | Potency (Aromatase (Homo sapiens)) | outcome [15]

O=C1CCCN1
inactive: outcome [1] | Potency [2] | Potency [3] | Potency [4] | outcome [5] | outcome [6] | Potency [7] | Potency [16] | outcome [8] | Potency [9] | Potency [10] | Potency [11] | Potency [13] | outcome [14] | Potency (Aromatase (Homo sapiens)) | outcome [15]
inactive and 48.6 µM (active): Potency [12]

C=C(C)CCl
inactive: outcome [1] | Potency [2] | Potency [3] | Potency [4] | outcome [5] | Potency [17] | outcome [18] | outcome [6] | outcome [19] | activity change, negative = cytotoxic [7] -10.5% [at 8.44 µM] | Potency [16] | outcome [8] | Potency [9] | Potency [10] | Potency [11] | Potency [12] | Potency [13] | outcome [14] | Potency (Aromatase (Homo sapiens)) | outcome [15]

CCCCCOC(=O)c1ccccc1C(=O)OCCCCC
inactive and 61.1 µM (active): Potency [2]
inactive: outcome [1] | Potency [3] | Potency [4] | outcome [5] | outcome [6] | Potency [7] | Potency [16] | outcome [8] | Potency [9] | Potency [10] | Potency [11] | Potency [12] | Potency [13] | outcome [14] | Potency (Aromatase (Homo sapiens)) | outcome [15]

Cc1ccc(N)cc1Cl
inactive: outcome [1] | Potency [2] | Potency [3] | Potency [4] | outcome [5] | outcome [6] | Potency [7] | Potency [16] | outcome [8] | Potency [9] | Potency [10] | Potency [11] | Potency [12] | Potency [13] | outcome [14] | Potency (Aromatase (Homo sapiens)) | outcome [15]

CCNc1nc(NC(C)C)nc(SC)n1
active: Potency [3] 61.1 µM | Potency [4] 61.1 µM
inactive and 61.1 µM (active): Potency [2]
inactive: outcome [1] | outcome [18] | outcome [6] | outcome [19] | Potency [7] | Potency [16] | outcome [8] | Potency [10] | outcome [14] | Potency (Aromatase (Homo sapiens)) | outcome [15]

CCCCN(CC)C(=O)SCCC
inactive: outcome [1] | Potency [2] | Potency [3] | Potency [4] | outcome [5] | Potency [17] | outcome [18] | outcome [6] | outcome [19] | Potency [7] | outcome [8] | Potency [9] | Potency [10] | Potency [11] | Potency [12] | Potency [13] | outcome [14] | Potency (Aromatase (Homo sapiens)) | outcome [15]

Nc1ccccc1C(=O)O
inactive: outcome [1] | Potency [2] | Potency [3] | Potency [4] | outcome [5] | outcome [6] | Potency [7] | outcome [8] | Potency [9] | Potency [10] | Potency [11] | Potency [12] | Potency [13] | outcome [14] | Potency (Aromatase (Homo sapiens)) | outcome [15]
